The list is not random: actives were taken first. Their share in the collection is about 11%.
ALDH1A1 block – ALDH1A1 (human) enzyme inhibition | P00352 | Purified ALDH1A1, NADH fluorescence, propionaldehyde substrate | Potency, µM (highest dose often 75.3 µM), most hits filed as inhibitors | 220,000 tested, 7.3% active | AID 1030
Target sequence (P00352 whole entry, looked up): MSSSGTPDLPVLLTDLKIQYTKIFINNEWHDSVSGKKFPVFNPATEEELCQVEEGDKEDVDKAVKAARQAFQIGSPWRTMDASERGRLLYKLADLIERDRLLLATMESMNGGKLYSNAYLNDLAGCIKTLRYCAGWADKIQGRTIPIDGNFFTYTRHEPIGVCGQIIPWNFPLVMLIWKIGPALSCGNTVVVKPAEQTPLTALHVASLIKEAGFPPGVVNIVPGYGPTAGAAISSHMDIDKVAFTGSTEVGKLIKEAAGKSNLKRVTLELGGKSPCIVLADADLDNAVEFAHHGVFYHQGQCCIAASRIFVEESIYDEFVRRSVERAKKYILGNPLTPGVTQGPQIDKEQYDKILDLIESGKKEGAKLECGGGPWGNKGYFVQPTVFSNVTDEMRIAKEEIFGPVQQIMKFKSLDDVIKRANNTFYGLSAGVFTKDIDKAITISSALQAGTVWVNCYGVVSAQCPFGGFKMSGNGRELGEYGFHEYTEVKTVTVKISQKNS
PNC inhibitor – inhibitors of perinucleolar compartment assembly; activity change (PNC), negative = inhibition, % at 10 µM; PC3M PTB-GFP, PNC prevalence imaging, 16 h; stronger effect = lower value; 140,000 tested, 3.1% active;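 active = readout at or below -70, meaning at least 70% loss of cells showing the perinucleolar compartment, a nuclear body marking cancer cells; inconclusive = readout between -30 and a set limit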
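Read-out is percentage of cells bearing a perinucleolar compartment, from automated 20x imaging of fixed, Hoechst-stained PC3M PTB-GFP cells. Cells were seeded 4 h, then exposed 16 h to compound (23 nl of library stock) in duplicate plates.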
HPGD block – blocks human HPGD enzyme activity | P15428 | purified HPGD, NADH fluorescence kinetic, PGE2 substrate | Potency, µM, usual class: inhibitors | 150,000 tested, 4.3% active
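NADH formation kinetics: reaction with 30 uM PGE2 and 1 mM NAD+ (final), 20 nM enzyme, Tris-HCl pH 8 with Tween 20, after 15 min compound preincubation at room temperature. Fluorescence change, last versus first of five reads.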
IMPase cell inh – cell-permeable inhibitors of inositol monophosphatase (IMPase) | AID 901 | 120,000 tested, under 10 active | P97697 | CHO-M1 cells, IP1 accumulation, HTRF TR-FRET ratio | inhibition (IP1 accumulation), % at 46.1 µM; active = well fitted curve in the direction sought with a large enough effect in the signal ratio, not every such curve was filed as active; inconclusive = small, poorly fitted or top-dose-only effect, or a change in a side signal; inactive = no such curve, though single readings can be large or run the other way; the % refers to the signal ratio;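 note: cells stimulated with carbachol in lithium chloride buffer; higher means more IMPase inhibition seen as more IP1 and lower FRET ratio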
Target sequence (P97697 whole entry, looked up): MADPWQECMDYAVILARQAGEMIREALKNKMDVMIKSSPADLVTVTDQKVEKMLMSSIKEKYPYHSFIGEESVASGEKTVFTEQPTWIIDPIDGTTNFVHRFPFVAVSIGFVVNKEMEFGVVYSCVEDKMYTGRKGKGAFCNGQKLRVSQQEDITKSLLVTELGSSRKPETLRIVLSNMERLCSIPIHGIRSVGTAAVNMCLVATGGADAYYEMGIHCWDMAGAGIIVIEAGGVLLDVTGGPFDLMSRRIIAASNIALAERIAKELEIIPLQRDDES
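Cellular IMPase inhibition is scored as a rise in cytosolic IP1, detected by competitive TR-FRET between d2-labelled IP1 and a europium anti-IP1 antibody. M1-expressing CHO cells were stimulated with carbachol for 30 min at 37C, with lithium (50 mM LiCl) present in the buffer.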
12-hLO inh – inhibitors of human 12-lipoxygenase (ALOX12); 150,000 tested, 0.12% active; purified 12-hLO, xylenol orange hydroperoxide absorbance; Potency, µM (doses to about 57.1 µM), actives largely listed as inhibitors; active = well fitted curve in the direction sought with a large enough effect; inconclusive = small, poorly fitted or top-dose-only effect, or another doubt; inactive = no such curve, though single readings can be large; an effect the other way counts as inactive or inconclusive; note: nearly all actives have a fitted effect of over 55% in size
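Purified human 12hLO (150 nM final) was preincubated with compounds for 15 min at room temperature in 25 mM Hepes pH 7.0, 0.01% Triton X-100, then reacted with 40 uM arachidonic acid for 30 min. Hydroperoxide was detected with ferrous iron/xylenol orange.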
IMPase Li cell – cell-permeable IMPase inhibitors with lithium potentiation; AID 1457; CHO-M1 cells, IP1 TR-FRET (IP-One), carbachol + lithium; Potency, µM (series often up to 59.4 µM), most hits filed as inhibitors; 210,000 tested, 0.35% active; active = well fitted curve in the direction sought with a large enough effect; inconclusive = small, poorly fitted or top-dose-only effect, or another doubt; inactive = no such curve, though single readings can be large; an effect the other way counts as inactive or inconclusive;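 note: IP1 builds up when IMPase is blocked and the TR-FRET signal falls; nearly all actives have a fitted effect of over 50% in size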
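CHO cells stably expressing M1 receptor (2000/well) were cultured 16–30 h, then exposed to compounds with a small lithium addition for 30 min at 37C. IP1 was measured by TR-FRET competition; AC50 from Hill fits.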
Numbers stand for hits; i = inactive; ? = inconclusive; nt = no result given; [ ] = dose if it differs, or a comment. Unless noted, calls come from the whole dose curve; as a rule, active = well fitted inhibition curve with a large enough effect (not every such curve was filed as active); inconclusive = small, poorly fitted or top-dose-only effect, or another doubt; inactive = no such curve, though single readings can be large or run the other way.

SMILES | ALDH1A1 block | PNC inhibitor | HPGD block | IMPase cell inh | 12-hLO inh | IMPase Li cell
CCOc1ccccc1C1Nc2ccccc2-c2nnc(SCc3ccccc3)nc2O1 (stereo not given) | nt | nt | nt | i | nt | nt
O=[N+]([O-])c1cccc(I)c1 | i | nt | i | nt | i | i
C=CCn1c(O)c(N=NC(=S)Nc2cccc(C)c2)c2ccccc21 | i | i | i | nt | ? | i
COC(=O)c1cc(OC)c(OC)cc1NC(=S)Nc1cccc(Cl)c1 | ? | i | i | i | i | ?
[O-][N+](=Nc1ccccc1)c1ccccc1 | i | nt | i | nt | i | i
COC(=O)c1c(-c2ccc(C(C)(C)C)cc2)csc1NC(=O)C1C2CCC(O2)C1C(=O)O (stereo not given) | 5µM | -98 | 3.2µM | nt | i | i
Cc1nc(Cl)cc(CS(=O)(=O)c2ccc(Cl)cc2)n1 | 20µM | nt | nt | nt | nt | i
O=C(Sc1nnnn1C1CCCCC1)c1cccs1 | 10µM | ? | 25µM | i | i | i
COc1ccc(C2CC(C(F)(F)F)n3ncc(C(=O)NCc4cccnc4)c3N2)cc1OC (stereo not given) | i | -82.3 | i | i | i | i
O=C(Oc1ccc2c(c1)OCO2)c1cc2c(s1)CCC2 | i | ? | 22.4µM | i | i | i
O=C(COc1ccc(C(=O)c2ccccc2)cc1)NCc1ccc(F)cc1 | ? | -81 | i | i | i | i
Fc1ccccc1CSc1nc2ccccc2[nH]1 | 12.6µM | ? | 20µM | i | i | i
COc1cccc(CNc2ccc(C)c(Cl)c2)c1 | i | nt | nt | nt | nt | i
O=C(O)c1cc(=O)[nH]c(=S)[nH]1 | i[13.5 µM] | nt | i | nt | i[11.4 µM] | i
CCOC(=O)CSc1nnc(CNc2ccc(Cl)cc2)n1-c1ccccc1 | 10µM | i | i | i | i | i
COc1ccc(S(=O)(=O)N(CCc2ccccc2)CC(=O)NCc2ccccc2)cc1OC | nt | nt | nt | i | nt | nt
O=C(CSc1nnnn1-c1ccccc1)Nc1ccc(Cl)cn1 | 2.24µM | ? | i | i | i | i
Cc1ccc(C(=O)N2CCN(c3cccc(Cl)c3)CC2)cc1C | ? | ? | i | i | i | i
OC(c1ccccc1)C1CN(Cc2ccccc2)CCC1(O)c1ccccc1 (stereo not given) | 20µM | i | i | i | i | i
CCOC(=O)Cn1c(=NC(=O)c2nc3ccccc3s2)sc2cc(S(N)(=O)=O)ccc21 | ? | i | ? | nt | i | 10µM
Cc1ccc(-n2cccc2C(=S)N=P(N(C)C)(N(C)C)N(C)C)cc1 | 10µM | i | ? | i | i | i
CCN(CC)S(=O)(=O)c1ccc(NC2c3ccccc3C(=O)N2c2ccc(C)cn2)cc1 (stereo not given) | 18µM | i | i | i | i | i
CCSc1nc2c(c(=O)[nH]c(=O)n2C)n1CC(O)COc1ccc(Cl)cc1 (stereo not given) | nt | nt | nt | i | nt | nt
O=C(c1cc(C(F)(F)F)cc(C(F)(F)F)c1)N1CCC2(CCCN(c3ccccc3)C2)CC1 | i | nt | i | nt | i | i
COCCOC(=O)C1=C(C)OC(N)=C(C#N)C1c1ccc2c(c1)OCO2 (stereo not given) | 13µM | i | 32µM | i | i | i
SMILES | ALDH1A1 block | PNC inhibitor | HPGD block | IMPase cell inh | 12-hLO inh | IMPase Li cell
CN(C)/C=C1\C(=O)ON=C1c1ccccc1 | i | nt | nt | nt | nt | i
NC(=O)CC[C@@H]1NC(=O)[C@H](CO)NC(=O)c2cc([N+](=O)[O-])cc(I)c2NCC[C@@H](C(N)=O)NC(=O)[C@H](Cc2ccc(O)cc2)NC1=O | 3.5µM | i | i | nt | i | i
CCc1ccc[n+](-c2[nH]c(=O)sc2/C=N/NC([S-])=Nc2ccccc2)c1 | 14µM | i | nt | i | i | nt
CCN(CC)c1ccc(NC(=O)CSc2nnc3nc(C)cc(C)n23)cc1 | ? | i | 15.8µM | i | i | i
O=C(CSc1nnc(-c2cccs2)n1-c1ccccc1)N1CCOCC1 | ? | i | i | i | i | i
COc1ccc(COC(=O)N/N=C2/C[C@@H](O)[C@@H](O)[C@@H]3[C@@H]4C(=O)N(Cc5ccc6c(c5)OCO6)C(=O)[C@H]4CC[C@H]23)cc1 | i[13.5 µM] | nt | nt | nt | nt | nt
CCCCN1C(=O)CCC(C(=O)O)C1c1ccccc1 (stereo not given) | i | -102 | i | i | i | i
COc1ccc(C2C(C(=O)Nc3cccnc3)=C(C)Nc3nc(-c4cccs4)nn32)cc1 (stereo not given) | i | i | i | i | i | i
CC(C)(C)NC(=S)NNC(=O)c1ccc2ncccc2c1 | ? | nt | nt | nt | nt | i
Cc1cc(C(=O)CSC(C)c2nc3ccccc3c(=O)[nH]2)c(C)n1C (stereo not given) | i | i | i | i | i | i
COc1cc([N+](=O)[O-])ccc1NC(=O)CCCOc1cccc(C)c1C | 14.1µM | i | i | i | i | i
COc1cc2c(cc1OC)CN(CC(=O)Nc1ccc(C)cc1)CC2 | ? | -89 | i | i | i | i
Cc1cnc(CNc2cc(-c3cccc(C#N)c3)ncn2)cn1 | ? | nt | nt | nt | nt | i
CCOc1ccc(CC(=O)NNC(=S)Nc2ccc(OC)c(OC)c2)cc1 | i | nt | nt | nt | nt | i
CCOc1ccc(C2c3c(oc4ccccc4c3=O)C(=O)N2CCCN2CCOCC2)cc1 (stereo not given) | 6.3µM | i | i | i | i | i
CCOc1cccc(NC(=O)C2CC(=O)N(C)C(=Nc3cccc(OC)c3)S2)c1 (stereo not given) | nt | nt | nt | i | nt | nt
O=C(Nc1ccccc1)N1CC2(CCN(C(=O)c3cccc(F)c3)CC2)C1 | i | nt | i | nt | i | i
COc1ccc(S(=O)(=O)N2CCCCC2)cc1 | i | i | i | ? | i | i
Cc1ccccc1NC(=O)CSc1nnc(-c2ccco2)c(-c2ccco2)n1 | 1.3µM | i | 8.9µM | i | ? | i
C[C@@]12C=CC(=O)C=C1CCC1C3CC(O)[C@@](O)(C(=O)CO)[C@]3(C)CC(O)[C@]12F (stereo not given in full) | i | nt | i | nt | i | i
O=C(CCCN1CCC(O)(c2cccc(C(F)(F)F)c2)CC1)c1ccc(F)cc1 | i | nt | i | i | i | i
O=C(NCc1ccccn1)C1CCN(Cc2cnn(-c3ccccc3)c2-n2cccc2)CC1 | 25.1µM | i | i | i | i | i
CCOC(=O)OCC1OC(C#Cc2ccc(Br)cc2)C=CC1OC(=O)OCC (stereo not given) | i[13.5 µM] | nt | nt | nt | nt | nt
Cn1c(COc2ccc(Br)cc2)nnc1SC1CCc2ccccc2C1=O (stereo not given) | 22.4µM | ? | i | i | i | i
COc1ccc(N2CCN(C(=O)c3ccccc3)CC2)c([N+](=O)[O-])c1 | ? | nt | nt | nt | nt | i
SMILES | ALDH1A1 block | PNC inhibitor | HPGD block | IMPase cell inh | 12-hLO inh | IMPase Li cell
Cc1ccc2nc(SCC(=O)NCC3CCCO3)c(C#N)cc2c1 (stereo not given) | i | i | 6.3µM | i | i | ?
COc1ccc(OCC#CCN2CC(C)OC(C)C2)cc1 (stereo not given) | 6.3µM | nt | nt | nt | nt | i
COC(=O)[C@@H]1C=C[C@H](C)[C@H](CCOc2ccccc2)O1 | i | nt | i | nt | nt | i
CCc1ccc(S(=O)(=O)Nc2ccc3oc(C)c(C(=O)OCCOC)c3c2)cc1 | nt | nt | nt | i | nt | nt
Cc1cc(NC(=O)c2cc(-c3ccco3)on2)n(-c2ccccc2)n1 | ? | i | i | i | i | i
CCN(Cc1ccccc1)C(=O)/C=C/c1ccccc1[N+](=O)[O-] | ? | nt | nt | nt | nt | i
Cc1cc(C)c(S(=O)(=O)Nc2ccc(O)cc2)cc1C | 14µM | i | i | i | i | i
